High-throughput results (PubChem BioAssay)
HCV inh: inhibitors of hepatitis C virus infection; AID 651820; Potency, µM (titrated, usually from 41.8 µM), for inactives: at the highest dose activity change, negative = inhibition, most hits filed as inhibitors; Huh7.5.1 HCVcc-Cre infection, luciferase reporter, 44 h; 340,000 compounds, 3.4% hits; active means well fitted inhibition curve with a large enough effect; inconclusive means small, poorly fitted or top-dose-only effect, or another doubt; inactive means no such curve, though single readings can be large or run the other way; further: potency means the concentration at half of the fitted maximal effect
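Luciferase read-out (15 sec integration) after a 15 min room-temperature substrate step quantifies HCVcc-Cre infection. Cells, 1,000 per well, had compound added 4 h post-plating, then virus at ~0.5 moi, and were cultured 44 h.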
FMDV inh: antivirals against foot and mouth disease virus. Potency, µM (doses to about 57.9 µM), inactives show at the highest dose activity change, negative = inhibition, most hits filed as inhibitors. FMDV antiviral cell-based qHTS. AID 1159524. 410,000 compounds, 1.2% hits; calls by dose curve; tested in HEK293T cells; further: read-out not given here; potency means the concentration at half of the fitted maximal effect; nearly all actives have a fitted effect of over 45% in size
HCMV antiviral: inhibitors of human cytomegalovirus; activity change, negative = inhibition, % at 57.5 µM; AID 1259415; 410,000 compounds, 4.5% hits; HFF cells, HCMV-luciferase reporter, 72 h; active compounds read low; in the data active means activity change below about -60%; inconclusive means no clear call, values can overlap the other calls; inactive means above about -39%
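Inhibition of viral replication was scored as loss of reporter luminescence in HFFs infected with HCMV-luciferase (MOI 1 PFU/cell) for 72 h; compounds tested at 2 doses, normalized to buffer and Salinomycin controls.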
VACV mCherry inh: vaccinia inhibition (mCherry reporter) | Potency, µM (highest dose often 36.5 µM), for inactives: at the highest dose activity change, negative = inhibition, usual class: inhibitors | 310,000 compounds, 0.63% hits | Vaccinia virus mCherry reporter infection, fluorescence; calls by dose curve; tested in A549 cells; further: potency means the concentration at half of the fitted maximal effect; nearly all actives have a fitted effect of over 35% in size
Vaccinia Venus: inhibitors of vaccinia virus (Venus reporter). Potency, µM (highest dose often 36.5 µM), for the others: at the top dose activity change, negative = inhibition, actives largely listed as inhibitors. Vaccinia virus Venus reporter expression, fluorescence. 330,000 compounds, 0.46% hits; calls by dose curve; tested in A549 cells; further: potency means the concentration at half of the fitted maximal effect; nearly all actives have a fitted effect of over 30% in size
* marks the source's active call; other numbers are inactive results; i = inactive; ? = inconclusive; . = no result shown; ! = not active in a repeat. The list is not random: actives were taken first. Their share in the collection is about 7.3%. On the % scale 0 is the no-effect control and ±100 the full control effect.

SMILES	HCV inh	FMDV inh	HCMV antiviral	VACV mCherry inh	Vaccinia Venus
O=C(NC1CCCC1)C(c1ccccc1)N(C(=O)c1ccco1)C1CCCC1 (stereo unspecified)	-17%	.	-78*	-15%	-9%
O=C(/C=C/c1ccc([N+](=O)[O-])s1)N1CCCCC1	?	4%	?	?	14µM*
CCOc1ccccc1CNC(=O)c1cc2occc2n1C	-13%	1%	-31	?	-14%
COc1ccc(CCNC(=O)C(=O)NCC(c2ccco2)S(=O)(=O)c2ccccc2)cc1OC (stereo unspecified)	.	?	42	i	-7%
COc1ccc(S(=O)(=O)c2c(Nc3c(C)cccc3C)sc(C(=O)c3ccc4c(c3)OCO4)c2N)cc1	.	11%	-87*	?	?
CCOc1ncccc1C(=O)NCCc1c[nH]c2ccccc12	-2%	3%	-66*	-11%	-14%
Cc1ccc(NC(=O)CSC2=C(C#N)C(c3ccc4c(c3)OCO4)C3=C(CCCC3=O)N2)c(C)c1 (stereo unspecified)	-23%	-18%	-65*	.	.
Cc1cc(C)c2c(N)c3cccc(C)c3nc2n1	13µM*	-12%	-99*	10µM*	10µM*
CN(Cc1ccco1)c1ncncc1-c1cccnc1	.	-12%	.	.	.
NC(=O)N/N=C/c1c(Sc2nnnn2-c2ccccc2)nc2ccccn2c1=O	?	?	-73*	.	.
Cn1nc(CC(=O)NCc2ccc(C(F)(F)F)cc2)c2ccccc2c1=O	?	16µM*	21	.	.
O=C(Nc1cc(S(=O)(=O)N2CCCCC2)ccc1Oc1ccccc1)C1=COCCO1	22µM*	-12%	-20	.	.
CS(=O)(=O)c1ccc(Sc2nc3ccccc3[nH]2)c([N+](=O)[O-])c1	-12%	-19%	?	.	.
CC(C)(C)c1ccc(CSc2cnn(C(C)(C)C)c(=O)c2Cl)cc1	?	?	-78*	-17%	?
CN(C(=O)c1cccc(NC(=O)Cc2ccc(NC(=O)C3CCCN(C(=O)CCc4ccccc4)C3)cc2)c1)C1CCCC1 (stereo unspecified)	?	?	-72*	16µM*	?
O=C(CSC1=NC2(CCCCCC2)N=C1c1ccccc1)Nc1ccc2c(c1)OCCO2	?	-22%	?	.	.
CC(C)c1ccc2nc3sc(C(=O)N4CCc5ccccc5C4)c(N)c3cc2c1	10µM*	27%	36	?	-12%
Cc1ccc(-c2ccc([C@@H]3[C@@H](CO)N4C(=O)CN(C(=O)c5ccncc5)C[C@H]34)cc2)cc1	.	.	10	.	.
O=C(c1ccc(Cl)cc1)C1CCCN(Cc2cnn(-c3ccccc3)c2)C1 (stereo unspecified)	22µM*	-26%	-2	-26%	-19%
CCC1CN(CCNC(=O)C(C)(C)O)Cc2cc(OC)ccc2O1 (stereo unspecified)	.	-7%	.	-13%	0%
CC1(C)CC(NCCN2CCN(C3=CC(=C(C#N)C#N)CC(C)(C)C3)CC2)=CC(=C(C#N)C#N)C1	?	-23%	-63*	.	.
COC(=O)c1ccc(C2c3c(-c4ccc(Br)cc4)n[nH]c3C(=O)N2c2ccc(Cl)cc2)cc1 (stereo unspecified)	.	?	-103*	?	?
O=[N+]([O-])c1ccccc1S(=O)(=O)N1CCN(Cc2ccc3c(c2)OCO3)CC1	13%	?	-31	4%	0%
O=C(O)Cn1c(COc2ccc(Cl)cc2)nc2ccccc21	11%	-12%	-36	.	.
CCCc1cc(C(=O)N2CCCC(C(=O)c3cccc4ccccc34)C2)n(C)n1 (stereo unspecified)	?	-14%	0	.	.
O=C(N/N=C/c1cccc(F)c1)c1ccc(Cl)cc1	-2%	49%	-31	-3%	-14%
CCOC(=O)C1CCCN(C(=O)c2cc(S(=O)(=O)Nc3ccccc3OC)ccc2C)C1 (stereo unspecified)	10µM*	22%	0	i	-18%
Cc1cc(C)c(S(=O)(=O)/N=C2/C=C(Sc3ncn[nH]3)C(=O)c3ccccc32)cc1C	?	?	-100*	?	6.3µM*
